An excerpt weighted towards active compounds, which were near 2.7% of everything screened.
INS-1E GSIS act = GLuc luminescence reporter in INS-1E cells, primary screen for activators of glucose-dependent secretion of insulin | hit rate 0.61% among 370,000 | INS-1E GLuc reporter insulin secretion, 2-3 h | activation, % at 16.6 µM;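 active = lowest replicate activation of at least 40%, so every replicate reaches that level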;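 note: 0% = median of neutral control wells and 100% = median of IBMX positive control wells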
CFTR F508del cor = correctors of CFTR F508del function in bronchial epithelial cells | hit rate 0.36% among 350,000 | AID 720511 | CFBE cells, YFP halide quenching; stimulated with forskolin plus potentiator P3; % fluorescence drop versus neutral controls | activity (quench increase), % at 7.58 µM;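 active = mean added fluorescence quench of at least 8% versus neutral control, with both replicates also reaching 8%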;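 note: cells transiently co-express mutant CFTR-F508del with the halide-sensitive YFP; corrector assay measuring rescue of mutant channel to the surface after 24 h compound exposure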
PAX8 reporter = PAX8 transcriptional activity inhibition. RMG-I TPO-luciferase reporter, SteadyGlo, 24 h. inhibition, % at 12.6 µM. hit rate 1.2% among 360,000;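 active = mean replicate inhibition at least 60% with every replicate also reaching 60%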;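 note: luciferase light reporting Pax8 driven TPO promoter activity; plate controls were median of neutral control wells for no effect and mitoxantrone controls for full effect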
EWS-Fli inh = EWS/Fli transcriptional activity inhibition; A673 NR0B1-luciferase reporter, viability-normalised; inhibition, % at 12.6 µM; hit rate 0.67% among 350,000; AID 651661;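 active = mean inhibition of at least 50% after viability correction, with every replicate also passing that limit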;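 note: firefly luciferase signal divided by Alamar Blue viability fluorescence both relative to DMSO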
Env fusion inh = inhibitors of HIV Env-mediated cell fusion; HeLa-JRFL Env/CEM21 cell fusion, luciferase; inhibition, % at 12.3 µM; hit rate 1.1% among 360,000; AID 651610;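 active = mean replicate inhibition score of at least 50 and every replicate individually at or above 50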;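 note: 0% = plate neutral controls and 100% = maraviroc near 300 nM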
PGC1a acetyl inh = PGC1a acetylation modulation, inhibitor mode; U2OS PGC1a acetylation, AlphaScreen anti-acetyl-lysine; with virally co-expressed GCN5 acetyltransferase; inhibition, % at 15.6 µM; AID 651687; hit rate 0.17% among 350,000;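 active = every replicate shows inhibition of at least 40%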;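 note: 0% = neutral control wells and 100% = positive control wells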
* marks the source's active call; other numbers are inactive results; ? = inconclusive; / = no result shown; [ ] = another dose, or the depositor's remark.

SMILES | INS-1E GSIS act | CFTR F508del cor | PAX8 reporter | EWS-Fli inh | Env fusion inh | PGC1a acetyl inh
COC(=O)c1c(NC(=O)COc2ccc(Cl)cc2)sc2c1CC(C)(C)NC2(C)C | -18.8 | 0.1 | 5.7 | / | 57.3* | /
COc1cccc(-c2nnc(SCC(=O)NC3CCS(=O)(=O)C3)n2C)c1 (stereo unspecified) | 3.0 | 20.7* | 0.8 | -0.7 | -3.9 | /
COc1ccc2c3c([nH]c2c1)[C@H](CO)N(CC1CC1)CC31CCN(Cc2ccccc2F)CC1 | -24.0 | 1.3 | / | 7.9 | / | -3.6
Cc1cccc(S(=O)(=O)N2C[C@H](O)COC[C@H]3O[C@H](CC(=O)Nc4ccc(-c5ccccc5)cc4)CC[C@@H]32)c1 | -18.0 | -1.9 | 33.7 | 17.3 | 7.3[16.7 µM] | -13.5
COc1ccccc1S(=O)(=O)N[C@H]1CC[C@H](CC(=O)N2CCN(C)CC2)O[C@H]1CO | 27.0 | -2.2 | 1.8 | 7.7 | 62.0*[16.7 µM] | 12.5
COCCNC(=O)C[C@H]1CC[C@@H]2[C@H](COc3ccc(NC(=O)C4CCOCC4)cc3C(=O)N2C)O1 | 3.5 | -1.1 | -7.7 | 0.5 | / | 7.2
CC(OC(=O)c1ccc2c(c1)NC(=O)CS2)C(=O)c1ccc(F)cc1 (stereo unspecified) | -51.3 | 7.0 | 21.2 | 5.7 | 59.5* | 7.6
O=C(NCCS(=O)(=O)NCCc1ccccc1)c1ccc2c(c1)OCO2 | -4.6 | -1.2 | -113.9 | -21.2 | -72.2 | /
O=C(Nc1ccccn1)c1ccc(CN(c2ccccc2)S(=O)(=O)c2ccccc2)cc1 | 13.8 | 1.4 | 7.3 | 1.7 | -21.3 | 0.4
CC(=O)N1CCN(c2ccc(NC(=O)c3ccc([N+](=O)[O-])o3)cc2Cl)CC1 | -24.0 | -0.5 | 101.5* | 49.6 | -105.8 | /
COc1ccc(NC(=O)Nc2ccc3c(c2)C(=O)N([C@H](C)CO)C[C@@H](C)[C@H](CN(C)S(C)(=O)=O)OCCCC[C@H](C)O3)cc1 | -12.9 | -0.4 | -21.5 | -12.8 | -9.2[16.7 µM] | -6.5
O=[N+]([O-])c1cccc(Oc2ncccc2[N+](=O)[O-])c1 | 77.6* | -1.3 | -2.9 | 2.2 | / | -10.0
CCCCCCN1C[C@@H](n2cc(-c3ccc(F)cc3)nn2)[C@H](O)C[C@@H]1c1ccc(Cl)cc1 | / | -1.5 | 89.5* | 23.1 | ? | 10.0
C#CCN(C[C@@H]1[C@@H](OC(=O)NCc2ccc(OC)c(OC)c2)[C@@H](OC(=O)NCc2ccc(OC)c(OC)c2)Cn2c(=O)ccc(=O)n21)S(=O)(=O)c1ccc(C)cc1 | -4.9 | -3.8 | 112.8* | 26.6 | ? | 0.9
Cc1cc([N+](=O)[O-])cc2ncccc12 | 86.4* | / | / | / | / | 11.9
Cc1cccc(Oc2ncc(-c3ccc(Cl)cc3)cn2)c1C | / | / | / | / | / | -12.4
CC(C)NC(=O)Nc1ccc2c(c1)C(=O)N([C@@H](C)CO)C[C@@H](C)[C@@H](CN(C)Cc1ccc(C(F)(F)F)cc1)OCCCC[C@@H](C)O2 | -16.6 | 2.6 | 10.0 | 3.5 | 70.3*[16.7 µM] | -1.4
Oc1ccc(C[C@@H]2CNCCN2CCc2cc(C(F)(F)F)cc(C(F)(F)F)c2)cc1 | -17.2 | 1.4 | 10.7 | 12.8 | 10.3 | /
N#C[C@H]1[C@@H](c2ccc(-c3cccc(F)c3)cc2)[C@@H](CO)N1C(=O)c1cccnc1 | -9.0 | -0.8 | 7.7 | -7.8 | -6.9[16.7 µM] | 9.0
COc1cccc(NC(=O)N[C@@H]2C=C[C@H](CC(=O)Nc3ccccc3)O[C@@H]2CO)c1 | 1.2 | 0.0 | / | / | / | /
Cc1ccc2[nH]c3c(N4CCc5ccccc5C4)ncnc3c2c1 | / | / | 5.4 | / | 81.3* | -2.1
C[C@@H]1CCCCO[C@H](CN(C)Cc2ccc(C(=O)O)cc2)[C@@H](C)CN([C@@H](C)CO)C(=O)c2cc(NS(C)(=O)=O)ccc2O1 | 24.8 | -2.5 | 14.0 | -2.9 | 10.5[16.7 µM] | -4.1
COC(=O)[C@@H]1[C@@H](CO)[C@@H]2Cn3c(ccc(-c4ccc(F)cc4)c3=O)[C@@H]2N1C(=O)C1CCC1 | -1.6 | / | / | 0.4 | 7.1[16.7 µM] | /
CC(C)CCN(N=O)[C@@H](Cc1ccccc1)CN(N=O)[C@@H](Cc1ccccc1)CN(C)N=O | -31.9 | -3.1 | -16.7 | 16.0 | 92.7* | /
CC(=O)n1cc(N(C(=O)CCl)c2ccc(C)cc2)c2ccccc21 | / | -9.1 | 104.4* | 40.1 | 32.4 | 11.8
SMILES | INS-1E GSIS act | CFTR F508del cor | PAX8 reporter | EWS-Fli inh | Env fusion inh | PGC1a acetyl inh
CN1C(=O)c2cc(NS(=O)(=O)c3ccccc3F)ccc2OC[C@@H]2O[C@H](CC(=O)NC3Cc4ccccc4C3)CC[C@@H]21 | -3.1 | / | 23.4 | 0.1 | 63.1*[16.7 µM] | /
Nc1nc(CCl)nc(Nc2ccccc2)n1 | 3.5 | -3.2 | 88.5* | 33.8 | 1.8 | /
CC(C)CC#Cc1ccc([C@H]2[C@H](CO)N3C(=O)CN(C(=O)Nc4ccc(F)cc4)C[C@@H]23)cc1 | -22.8 | -0.2 | / | 4.4 | / | -6.7
Cc1ccc(S(=O)(=O)c2nc(S(=O)(=O)c3ccccc3)sc2N2CCN(CCO)CC2)cc1 | -8.6 | -2.1 | 71.5* | 20.3 | -4.5 | -4.0
C[C@H]1CN([C@@H](C)CO)C(=O)c2cc(NS(=O)(=O)c3ccc(F)cc3)ccc2O[C@@H]1CN(C)S(=O)(=O)c1ccccc1 | -8.0 | -2.1 | 2.0 | 2.9 | -22.7[16.7 µM] | -13.8
C[C@@H]1CN([C@H](C)CO)C(=O)c2cc(NC(=O)CCC(F)(F)F)ccc2O[C@@H](C)CCCCO[C@H]1CN(C)C(=O)c1ccccc1 | -5.6 | -0.5 | -14.7 | -3.4 | 8.5[16.7 µM] | -0.4
CCSc1nnc(-c2cccnc2)n1-c1ccc(C)c(Cl)c1 | 64.3* | 1.4 | / | 5.4 | / | 1.9
C[C@H](CO)N1C[C@H](C)[C@@H](CN(C)Cc2ccc(Cl)c(Cl)c2)Oc2ccc(N(C)C)cc2C1=O | -32.3 | -3.1 | 15.7 | 4.8 | 58.5*[16.7 µM] | 3.9
CN(C)CCNc1ccc(CO)c2oc3ccc(O)cc3c(=O)c12 | / | 1.9 | / | 55.3* | 44.0 | 8.6
CCCNC(=O)[C@@H]1[C@@H](CO)[C@@H]2Cn3c(ccc(-c4ccccc4OC)c3=O)[C@@H]2N1C(=O)CC | -1.2 | -2.4 | -6.3 | -4.7 | / | /
Cc1noc(C)c1NC(=O)N(C)C[C@@H]1Oc2cc(C#CCN(C)C)ccc2S(=O)(=O)N([C@H](C)CO)C[C@@H]1C | 9.4 | -4.3 | / | -3.7 | 2.0[16.7 µM] | 12.5
Oc1ccc(C[C@H]2CNC(=S)N2C[C@H]2CCCN2C[C@H](Cc2ccccc2)N2C[C@H](Cc3ccc(O)cc3)N(CC3CCCCCC3)C2=S)cc1 | -6.6 | 0.9 | 10.8 | 18.3 | 0.0 | -38.7
C[C@@H]1CN([C@@H](C)CO)C(=O)Cc2cc(NS(=O)(=O)c3ccccc3)ccc2O[C@@H]1CN(C)Cc1ccc(Cl)c(Cl)c1 | -6.5 | 5.9 | 31.1 | 8.7 | 12.9[16.7 µM] | -10.8
C[C@@H]1CN([C@@H](C)CO)C(=O)c2cc(NC(=O)Nc3ccc(C(F)(F)F)cc3)ccc2O[C@@H](C)CCCCO[C@H]1CN(C)Cc1ccc(C(F)(F)F)cc1 | 21.0 | 0.0 | ? | -3.2 | 42.3[16.7 µM] | 8.9
CN(C)S(=O)(=O)c1ccc(C(=O)OCc2nnc(-c3ccccc3)o2)cc1 | -2.7 | -0.4 | -10.9 | -5.6 | 3.4 | 0.8
CC(C)NC(=O)N[C@H]1C=C[C@@H](CC(=O)NCc2ccc(Oc3ccccc3)cc2)O[C@@H]1CO | -4.7 | -0.3 | -25.9 | -9.2 | -88.6[16.7 µM] | -6.4

Screening results (PubChem)
